Of roughly 7,900 targets only a part is listed; those with a hit were picked by preference. About 0.6% of all pairs of compound and target were hits.
Assays:
Assay in all cases: log2 fold change, soluble protein after heating vs DMSO (PISA); higher = thermal stabilisation; K562 cells, 10 uM, 30 min; active = over 0.2 and 3.5 SD of the protein, either way, in both replicates (recomputed)
[1] = compound: NC(=O)Nc1cc(-c2cccc(F)c2)sc1C(=O)N[C@H]1CCCNC1
Procedure, shortened: (§1)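 K562 cells at 2×10^6 cells/mL were given 10 μM compound for 30 min. Aliquots then went through 3 min of heating across 48°C-58°C, were pooled, and were extracted in PBS with 0.5% NP-40 at 4°C, and the supernatant after 21,000xg for 90 min was quantified by TMTpro 16plex LC-MS/MS with channel sums equalised. Thermal stability relative to control samples, from duplicates, is given as log2 fold change.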

[2] = compound: NC(=O)c1cnc(N[C@@H]2CCCC[C@@H]2N)nc1Nc1cccc(-n2nccn2)c1
Procedure, shortened: as §1

[3] = compound: NC1(c2ccc(-c3nc4ccn5c(=O)[nH]nc5c4cc3-c3ccccc3)cc2)CCC1
Procedure, shortened: as §1

[4] = compound: NCC(=O)Nc1ccc(-n2nc(C(F)(F)F)cc2-c2ccc3c(ccc4ccccc43)c2)cc1
Procedure, shortened: as §1

[5] = compound: Nc1ccccc1NC(=O)c1ccc(CNC(=O)OCc2cccnc2)cc1 [entinostat]
Procedure, shortened: as §1

[6] = compound: O=C(CCCCCCC(=O)Nc1ccccc1)NO [vorinostat]
Procedure, shortened: as §1

[7] = compound: O=C(CCCCCCNC(=O)c1cnc(N(c2ccccc2)c2ccccc2Cl)nc1)NO [citarinostat]
Procedure, shortened: as §1

[8] = compound: O=C(O)c1ccc2c(c1)nc(Nc1cccc(Cl)c1)c1ccncc12 [silmitasertib]
Procedure, shortened: as §1

[9] = compound: O=C1NC(=O)C(c2cnc3ccccn23)=C1c1cn2c3c(cc(F)cc13)CN(C(=O)N1CCCCC1)CC2
Procedure, shortened: as §1

[10] = compound: c1cc(OCCN2CCCCC2)cc(-c2n[nH]c3ccc(-c4nnc[nH]4)cc23)c1
Procedure, shortened: as §1

[11] = compound: c1cn2cc(-c3ccc4cn[nH]c4c3)nc(Nc3ccc(N4CCOCC4)cc3)c2n1 [entospletinib]
Procedure, shortened: as §1

Measured: log2 fold change

CBX1 (UniProt P83916)
UniProt P83916, sequence (P83916 whole entry, looked up): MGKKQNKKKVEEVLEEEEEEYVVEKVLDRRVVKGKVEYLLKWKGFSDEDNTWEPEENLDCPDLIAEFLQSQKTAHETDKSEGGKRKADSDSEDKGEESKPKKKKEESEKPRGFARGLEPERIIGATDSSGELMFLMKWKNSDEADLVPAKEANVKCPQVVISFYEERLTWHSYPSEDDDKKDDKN
inactive: [1] 0.02 | [2] -0.032 | [3] 0.025 | [4] 0.004 | [5] 0.017 | [6] -0.036 | [7] -0.035 | [8] 0.045 | [9] 0.006 | [10] -0.034 | [11] 0.066

CNN3 (UniProt Q15417)
UniProt Q15417, sequence (Q15417 whole entry, looked up): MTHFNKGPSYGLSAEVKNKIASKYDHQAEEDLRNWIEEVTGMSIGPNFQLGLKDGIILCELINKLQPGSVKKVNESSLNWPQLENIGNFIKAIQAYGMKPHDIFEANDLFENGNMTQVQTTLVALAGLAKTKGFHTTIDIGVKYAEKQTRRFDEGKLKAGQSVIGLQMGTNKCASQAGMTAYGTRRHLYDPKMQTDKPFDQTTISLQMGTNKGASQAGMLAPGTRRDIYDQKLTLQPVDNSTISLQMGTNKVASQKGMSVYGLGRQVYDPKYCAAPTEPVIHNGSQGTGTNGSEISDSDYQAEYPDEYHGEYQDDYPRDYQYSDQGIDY
inactive: [1] -0.051 | [2] -0.125 | [3] -0.124 | [4] -0.144 | [5] 0.091 | [6] 0.023 | [7] 0.047 | [8] 0.047 | [9] -0.032 | [10] -0.001 | [11] -0.022

CETN2 (UniProt P41208)
UniProt P41208, sequence (P41208 whole entry, looked up): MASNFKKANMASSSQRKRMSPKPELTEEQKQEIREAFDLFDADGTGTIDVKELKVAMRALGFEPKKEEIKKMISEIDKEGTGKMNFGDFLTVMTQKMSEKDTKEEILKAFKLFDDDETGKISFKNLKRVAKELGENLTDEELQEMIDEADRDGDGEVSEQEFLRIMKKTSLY
inactive: [1] -0.051 | [2] 0.024 | [3] 0.102 | [4] 0.076 | [5] -0.033 | [6] -0.122 | [7] -0.1 | [8] -0.028 | [9] -0.027 | [10] -0.091 | [11] 0.057

CLUH, A0A494C0R8
inactive: [1] 0.031 | [2] 0.031 | [3] -0.003 | [4] -0.062 | [5] 0.09 | [6] 0.195 | [7] -0.026 | [8] 0.046 | [9] 0.118 | [10] -0.08 | [11] 0.119

COQ7 (UniProt Q99807)
UniProt Q99807, sequence (Q99807 whole entry, looked up): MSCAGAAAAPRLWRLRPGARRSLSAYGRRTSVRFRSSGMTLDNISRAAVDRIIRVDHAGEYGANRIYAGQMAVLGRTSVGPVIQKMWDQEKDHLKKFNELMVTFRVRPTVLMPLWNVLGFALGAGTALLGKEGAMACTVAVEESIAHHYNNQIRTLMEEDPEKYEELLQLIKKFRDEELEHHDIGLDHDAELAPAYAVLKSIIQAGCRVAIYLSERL
inactive: [1] -0.12 | [2] -0.009 | [3] -0.076 | [4] -0.007 | [5] 0 | [6] -0.032 | [7] 0.083 | [8] 0.008 | [9] -0.002 | [10] 0.015 | [11] 0.026

CPT2 (UniProt P23786)
UniProt P23786, sequence (P23786 whole entry, looked up): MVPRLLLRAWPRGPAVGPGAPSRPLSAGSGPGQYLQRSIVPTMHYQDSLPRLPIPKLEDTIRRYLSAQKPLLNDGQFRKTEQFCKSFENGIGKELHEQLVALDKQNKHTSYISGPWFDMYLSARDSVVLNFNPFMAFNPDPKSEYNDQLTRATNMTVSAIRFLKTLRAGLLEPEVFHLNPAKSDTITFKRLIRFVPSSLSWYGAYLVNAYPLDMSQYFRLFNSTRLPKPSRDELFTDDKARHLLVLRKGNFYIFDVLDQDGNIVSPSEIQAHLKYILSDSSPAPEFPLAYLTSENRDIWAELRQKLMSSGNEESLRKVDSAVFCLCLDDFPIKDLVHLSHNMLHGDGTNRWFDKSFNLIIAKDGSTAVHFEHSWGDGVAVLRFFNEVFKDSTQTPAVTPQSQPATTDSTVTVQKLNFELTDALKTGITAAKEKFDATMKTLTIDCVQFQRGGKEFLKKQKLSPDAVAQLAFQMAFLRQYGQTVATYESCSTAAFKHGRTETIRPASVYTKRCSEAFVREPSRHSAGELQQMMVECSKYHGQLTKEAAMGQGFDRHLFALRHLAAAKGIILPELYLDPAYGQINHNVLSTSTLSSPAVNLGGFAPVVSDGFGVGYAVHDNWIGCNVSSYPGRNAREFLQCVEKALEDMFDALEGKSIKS
inactive: [1] -0.045 | [2] -0.264 | [3] 0.193 | [4] -0.052 | [5] 0.174 | [6] -0.097 | [7] -0.109 | [8] -0.08 | [9] 0.014 | [10] 0.157 | [11] 0.206

CDCA2 (UniProt Q69YH5)
UniProt Q69YH5, sequence (Q69YH5 whole entry, looked up): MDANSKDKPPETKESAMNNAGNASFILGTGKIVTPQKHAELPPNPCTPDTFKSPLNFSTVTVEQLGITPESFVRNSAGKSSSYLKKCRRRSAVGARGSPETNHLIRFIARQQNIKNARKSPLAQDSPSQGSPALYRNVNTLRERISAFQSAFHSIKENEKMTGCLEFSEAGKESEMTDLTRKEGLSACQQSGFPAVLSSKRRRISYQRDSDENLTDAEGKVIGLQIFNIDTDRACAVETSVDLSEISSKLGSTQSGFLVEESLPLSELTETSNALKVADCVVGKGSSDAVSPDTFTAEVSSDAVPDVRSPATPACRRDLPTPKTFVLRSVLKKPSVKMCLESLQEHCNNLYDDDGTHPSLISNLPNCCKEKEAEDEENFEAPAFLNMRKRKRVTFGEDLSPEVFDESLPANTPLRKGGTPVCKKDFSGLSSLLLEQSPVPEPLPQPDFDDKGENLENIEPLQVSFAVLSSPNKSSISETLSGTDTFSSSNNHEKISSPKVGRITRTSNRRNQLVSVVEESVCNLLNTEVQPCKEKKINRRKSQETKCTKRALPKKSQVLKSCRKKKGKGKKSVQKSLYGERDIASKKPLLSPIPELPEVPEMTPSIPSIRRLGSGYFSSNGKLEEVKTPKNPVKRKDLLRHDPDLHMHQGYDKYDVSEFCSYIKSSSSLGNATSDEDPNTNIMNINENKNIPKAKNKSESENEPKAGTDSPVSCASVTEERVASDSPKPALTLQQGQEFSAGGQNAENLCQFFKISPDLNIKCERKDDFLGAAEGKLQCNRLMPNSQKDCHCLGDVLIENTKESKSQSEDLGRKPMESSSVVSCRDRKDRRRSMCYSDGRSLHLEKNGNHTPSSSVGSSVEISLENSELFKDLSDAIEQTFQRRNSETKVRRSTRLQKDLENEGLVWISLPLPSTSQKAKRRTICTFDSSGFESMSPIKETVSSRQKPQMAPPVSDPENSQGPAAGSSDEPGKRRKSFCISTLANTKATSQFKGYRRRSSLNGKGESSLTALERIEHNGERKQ
inactive: [1] -0.034 | [2] -0.096 | [3] -0.003 | [4] 0.037 | [5] -0.11 | [6] 0 | [7] -0.27 | [8] 0.133 | [9] 0.035 | [10] 0.243 | [11] -0.013

COASY isoform 2 (UniProt Q13057)
inactive: [1] 0 | [2] 0.004 | [3] -0.138 | [4] -0.004 | [5] 0.018 | [6] 0.063 | [7] 0.054 | [8] 0.042 | [9] -0.004 | [10] -0.01 | [11] -0.076

C19orf53 (UniProt Q9UNZ5)
inactive: [1] 0.136 | [2] 0.061 | [3] 0.279 | [4] 0.177 | [5] -0.026 | [6] -0.051 | [7] -0.105 | [8] 0.123 | [9] 0.214 | [10] -0.155 | [11] 0.099

COA6 isoform 2 (UniProt Q5JTJ3)
UniProt Q5JTJ3, sequence (Q5JTJ3 whole entry, looked up): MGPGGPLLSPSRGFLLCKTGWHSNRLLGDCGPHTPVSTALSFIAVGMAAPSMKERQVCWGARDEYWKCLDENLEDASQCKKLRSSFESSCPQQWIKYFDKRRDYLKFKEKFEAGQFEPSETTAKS
inactive: [1] 0.034 | [2] 0.106 | [3] -0.009 | [4] -0.018 | [5] -0.003 | [6] -0.024 | [7] 0.053 | [8] 0.01 | [9] 0.011 | [10] -0.041 | [11] 0.004

CLCN3 isoform 2 (UniProt P51790)
UniProt P51790, sequence (P51790 whole entry, looked up): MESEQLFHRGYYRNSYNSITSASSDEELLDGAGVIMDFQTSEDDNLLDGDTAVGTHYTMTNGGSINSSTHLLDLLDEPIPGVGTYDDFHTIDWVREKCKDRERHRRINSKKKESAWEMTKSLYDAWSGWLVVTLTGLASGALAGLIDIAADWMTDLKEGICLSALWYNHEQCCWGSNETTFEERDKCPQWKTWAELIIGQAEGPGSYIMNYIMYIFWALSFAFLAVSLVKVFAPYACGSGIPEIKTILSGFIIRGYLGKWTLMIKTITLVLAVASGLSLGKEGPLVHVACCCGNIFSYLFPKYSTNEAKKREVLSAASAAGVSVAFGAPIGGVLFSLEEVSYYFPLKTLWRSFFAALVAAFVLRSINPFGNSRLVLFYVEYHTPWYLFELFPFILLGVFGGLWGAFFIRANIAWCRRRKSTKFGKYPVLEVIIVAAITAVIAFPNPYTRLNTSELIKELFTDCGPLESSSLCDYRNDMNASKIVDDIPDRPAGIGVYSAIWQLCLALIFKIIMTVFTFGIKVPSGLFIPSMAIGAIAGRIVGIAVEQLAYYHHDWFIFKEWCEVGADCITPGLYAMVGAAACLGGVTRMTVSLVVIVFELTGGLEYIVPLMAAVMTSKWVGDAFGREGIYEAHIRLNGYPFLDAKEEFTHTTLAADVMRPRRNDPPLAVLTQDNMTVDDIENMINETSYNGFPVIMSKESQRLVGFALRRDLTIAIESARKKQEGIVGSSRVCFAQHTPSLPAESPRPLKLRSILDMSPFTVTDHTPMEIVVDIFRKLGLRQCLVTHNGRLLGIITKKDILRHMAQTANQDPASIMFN
inactive: [1] 0.013 | [2] 0.014 | [3] -0.17 | [4] 0.024 | [5] 0.019 | [6] 0.037 | [7] -0.002 | [8] -0.015 | [9] -0.002 | [10] 0.283 | [11] -0.039

CD63 (UniProt P08962)
inactive: [1] -0.026 | [2] -0.001 | [3] -0.05 | [4] -0.035 | [5] -0.004 | [6] -0.066 | [7] 0.026 | [8] 0.02 | [9] 0.051 | [10] -0.063 | [11] -0.049

CNOT2 (UniProt Q9NZN8)
inactive: [1] -0.012 | [2] -0.014 | [3] -0.058 | [4] -0.087 | [5] -0.023 | [6] 0.018 | [7] 0.026 | [8] 0.046 | [9] 0.007 | [10] -0.058 | [11] -0.012

CLUH (UniProt O75153)
inactive: [1] -0.002 | [2] -0.072 | [3] 0.023 | [4] -0.025 | [5] 0.022 | [6] 0.05 | [7] -0.08 | [8] 0.063 | [9] 0.133 | [10] 0.041 | [11] 0.06

CPD (UniProt O75976)
inactive: [1] 0.002 | [2] 0.032 | [3] -0.101 | [4] -0.008 | [5] 0.016 | [6] 0.019 | [7] 0.018 | [8] 0.032 | [9] -0.034 | [10] -0.111 | [11] 0.011

COPS4 (UniProt Q9BT78)
inactive: [1] 0.015 | [2] 0.009 | [3] -0.032 | [4] 0.036 | [5] 0.01 | [6] 0.027 | [7] 0.031 | [8] -0.035 | [9] -0.01 | [10] 0.027 | [11] 0.003

CHP1 (UniProt Q99653)
UniProt Q99653, sequence (Q99653 whole entry, looked up): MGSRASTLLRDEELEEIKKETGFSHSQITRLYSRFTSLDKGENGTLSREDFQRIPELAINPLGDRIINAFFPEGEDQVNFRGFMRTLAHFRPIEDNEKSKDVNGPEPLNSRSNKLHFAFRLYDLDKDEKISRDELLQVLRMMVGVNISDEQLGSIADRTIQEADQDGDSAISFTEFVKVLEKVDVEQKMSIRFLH
inactive: [1] -0.1 | [2] 0.014 | [3] -0.104 | [4] 0.19 | [5] -0.012 | [6] -0.066 | [7] 0.001 | [8] 0.061 | [9] -0.054 | [10] 0.011 | [11] 0.044

CPSF3 (UniProt Q9UKF6)
UniProt Q9UKF6, sequence (Q9UKF6 whole entry, looked up): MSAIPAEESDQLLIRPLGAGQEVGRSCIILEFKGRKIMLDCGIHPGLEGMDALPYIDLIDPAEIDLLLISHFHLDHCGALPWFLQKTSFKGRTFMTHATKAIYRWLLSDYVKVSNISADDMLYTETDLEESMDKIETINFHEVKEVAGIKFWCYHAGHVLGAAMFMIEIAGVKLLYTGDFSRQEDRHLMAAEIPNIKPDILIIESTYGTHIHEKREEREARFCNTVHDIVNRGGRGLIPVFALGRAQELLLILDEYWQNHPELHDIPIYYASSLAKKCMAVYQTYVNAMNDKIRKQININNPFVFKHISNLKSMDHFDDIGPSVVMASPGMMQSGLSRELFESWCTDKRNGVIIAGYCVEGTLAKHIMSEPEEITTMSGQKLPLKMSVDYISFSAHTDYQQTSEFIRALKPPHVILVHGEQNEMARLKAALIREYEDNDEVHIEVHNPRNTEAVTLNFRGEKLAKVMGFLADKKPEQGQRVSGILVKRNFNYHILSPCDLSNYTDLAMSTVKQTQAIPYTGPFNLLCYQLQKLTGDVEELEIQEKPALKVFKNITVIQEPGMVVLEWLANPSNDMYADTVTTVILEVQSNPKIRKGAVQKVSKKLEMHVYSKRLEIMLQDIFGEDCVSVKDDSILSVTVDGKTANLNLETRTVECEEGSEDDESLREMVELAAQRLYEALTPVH
inactive: [1] 0.001 | [2] -0.05 | [3] -0.032 | [4] -0.058 | [5] -0.002 | [6] 0.016 | [7] 0.026 | [8] 0.129 | [9] -0.006 | [10] -0.075 | [11] 0

CLASP2 isoform 3 (UniProt O75122)
inactive: [1] 0.018 | [2] -0.018 | [3] -0.147 | [4] -0.036 | [5] 0.02 | [6] 0.069 | [7] 0.09 | [8] -0.033 | [9] -0.153 | [10] -0.055 | [11] -0.046

CAVIN1 (UniProt Q6NZI2)
inactive: [1] 0.034 | [2] -0.07 | [3] 0.046 | [4] 0.074 | [5] 0.008 | [6] 0.004 | [7] -0.004 | [8] 0.041 | [9] 0.108 | [10] -0.087 | [11] 0.076

C16orf58 (UniProt Q96GQ5)
UniProt Q96GQ5, sequence (Q96GQ5 whole entry, looked up): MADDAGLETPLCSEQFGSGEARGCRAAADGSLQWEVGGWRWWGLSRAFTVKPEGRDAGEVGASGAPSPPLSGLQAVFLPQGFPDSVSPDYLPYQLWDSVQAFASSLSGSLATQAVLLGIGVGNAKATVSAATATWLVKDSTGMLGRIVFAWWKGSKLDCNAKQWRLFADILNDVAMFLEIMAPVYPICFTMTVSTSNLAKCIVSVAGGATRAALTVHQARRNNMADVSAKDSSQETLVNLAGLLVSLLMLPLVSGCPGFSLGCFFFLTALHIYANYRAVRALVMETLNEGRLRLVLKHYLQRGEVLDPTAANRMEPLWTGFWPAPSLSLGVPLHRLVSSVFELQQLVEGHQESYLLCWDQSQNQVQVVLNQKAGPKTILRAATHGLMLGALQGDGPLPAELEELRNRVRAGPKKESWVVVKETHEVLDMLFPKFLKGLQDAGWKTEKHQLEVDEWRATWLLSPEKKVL
inactive: [1] -0.047 | [2] -0.05 | [3] -0.111 | [4] -0.08 | [5] 0.001 | [6] 0.026 | [7] 0.034 | [8] 0.032 | [9] -0.027 | [10] -0.017 | [11] 0.011

CASP2 (UniProt P42575)
inactive: [1] -0.317 | [2] -0.047 | [3] -0.099 | [4] 0.065 | [5] 0.017 | [6] 0.13 | [7] 0.058 | [8] 0.051 | [9] -0.008 | [10] -0.032 | [11] -0.004

CCAR1 (UniProt Q8IX12)
inactive: [1] 0 | [2] -0.068 | [3] -0.198 | [4] -0.035 | [5] 0.021 | [6] 0.067 | [7] 0.018 | [8] -0.049 | [9] -0.043 | [10] -0.016 | [11] -0.015

COX5A (UniProt P20674)
inactive: [1] 0.019 | [2] 0.103 | [3] 0.117 | [4] 0.024 | [5] 0.024 | [6] -0.078 | [7] -0.041 | [8] -0.055 | [9] -0.228 | [10] -0.046 | [11] 0.132

CASP8 isoform 9 (UniProt Q14790)
inactive: [1] -0.06 | [2] -0.051 | [3] -0.186 | [4] -0.151 | [5] -0.119 | [6] -0.021 | [7] -0.048 | [8] 0.12 | [9] 0.008 | [10] 0.009 | [11] 0.005

CRLF3 (UniProt Q8IUI8)
inactive: [1] 0.016 | [2] -0.233 | [3] -0.165 | [4] -0.105 | [5] 0.025 | [6] -0.023 | [7] 0.047 | [8] 0.104 | [9] -0.003 | [10] -0.057 | [11] 0.089

CIZ1 (UniProt Q9ULV3)
inactive: [1] -0.031 | [2] -0.087 | [3] -0.053 | [4] -0.022 | [5] -0.032 | [6] 0.036 | [7] 0.023 | [8] 0.026 | [9] 0.074 | [10] -0.045 | [11] -0.012
